Whole data set: some 8,300 sequences, median “log2 fold change of degron read counts, EGFP-low vs EGFP+ sorted cells (limma voom), compound-induced degradation” near -1.1, cut for the highest 2% near 3.2. The sample holds the highest values, similar sequences and a random draw of the others, so the mix is not that of the screen.
T1: CRBN, Q96SW2
T1 chain: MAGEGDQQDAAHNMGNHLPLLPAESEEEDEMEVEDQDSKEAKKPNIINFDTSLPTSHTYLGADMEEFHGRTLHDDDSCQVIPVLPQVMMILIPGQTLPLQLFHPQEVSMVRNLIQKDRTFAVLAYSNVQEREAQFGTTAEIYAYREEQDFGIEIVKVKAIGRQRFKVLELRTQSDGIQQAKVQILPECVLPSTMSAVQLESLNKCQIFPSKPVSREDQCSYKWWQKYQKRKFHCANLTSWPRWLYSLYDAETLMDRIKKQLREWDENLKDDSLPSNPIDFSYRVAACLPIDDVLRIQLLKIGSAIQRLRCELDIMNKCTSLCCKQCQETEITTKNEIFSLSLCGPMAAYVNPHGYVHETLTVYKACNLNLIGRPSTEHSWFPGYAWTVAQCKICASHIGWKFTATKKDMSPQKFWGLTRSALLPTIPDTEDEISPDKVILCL

B1: 46F_47F_49P_50I_52G_53H_54E_55F_67L_, Q9UKT9 (peptide)
chain: FFCPICGHEFTQKGNLLRHIKL
B2: 46F_47M_49N_50V_52G_53A_54M_55F_67L_, Q9UKT9 (peptide)
chain: FMCNVCGAMFTQKGNLLRHIKL
B3: 46F_47T_49N_50V_52G_53A_54L_55F_67L_, Q9UKT9 (peptide)
chain: FTCNVCGALFTQKGNLLRHIKL
B4: 46F_47K_49D_50I_52G_53A_54G_55F_67L_, Q9UKT9 (peptide)
chain: FKCDICGAGFTQKGNLLRHIKL
B5: 46F_47L_49N_50I_52G_53A_54A_55F_67L_, Q9UKT9 (peptide)
chain: FLCNICGAAFTQKGNLLRHIKL
B6: 46F_47R_49P_50I_52G_53R_54M_55F_67L_, Q9UKT9 (peptide)
chain: FRCPICGRMFTQKGNLLRHIKL
B7: 46F_47H_49N_50Q_52G_53H_54N_55F_67L_, Q9UKT9 (peptide)
chain: FHCNQCGHNFTQKGNLLRHIKL
B8: 46F_47V_49N_50I_52G_53A_54Y_55F_67L_, Q9UKT9 (peptide)
chain: FVCNICGAYFTQKGNLLRHIKL
B9: 46F_47S_49E_50Q_52G_53A_54H_55F_67L_, Q9UKT9 (peptide)
chain: FSCEQCGAHFTQKGNLLRHIKL
B10: 46F_47T_49P_50V_52G_53A_54C_55F_67L_, Q9UKT9 (peptide)
chain: FTCPVCGACFTQKGNLLRHIKL
B11: 46F_47E_49P_50V_52G_53A_54C_55F_67L_, Q9UKT9 (peptide)
chain: FECPVCGACFTQKGNLLRHIKL
B12: 46F_47I_49P_50V_52G_53A_54C_55F_67L_, Q9UKT9 (peptide)
chain: FICPVCGACFTQKGNLLRHIKL
B13: 46F_47W_49D_50I_52G_53A_54H_55F_67L_, Q9UKT9 (peptide)
chain: FWCDICGAHFTQKGNLLRHIKL
B14: 46F_47N_49D_50I_52G_53A_54H_55F_67L_, Q9UKT9 (peptide)
chain: FNCDICGAHFTQKGNLLRHIKL
B15: 46F_47E_49D_50I_52G_53A_54H_55F_67L_, Q9UKT9 (peptide)
chain: FECDICGAHFTQKGNLLRHIKL
B16: 46F_47C_49D_50I_52G_53A_54H_55F_67L_, Q9UKT9 (peptide)
chain: FCCDICGAHFTQKGNLLRHIKL
B17: 46F_47Y_49D_50I_52G_53A_54H_55F_67L_, Q9UKT9 (peptide)
chain: FYCDICGAHFTQKGNLLRHIKL
B18: 46F_47Q_49D_50I_52G_53A_54H_55F_67L_, Q9UKT9 (peptide)
chain: FQCDICGAHFTQKGNLLRHIKL

Target: T1, CRBN, Q96SW2
Assay: log2 fold change of degron read counts, EGFP-low vs EGFP+ sorted cells (limma voom), compound-induced degradation; higher = more compound-induced degradation of the degron-EGFP fusion; degrons are variants of IKZF1/3 zinc finger 2; compound dose not given here
Conditions: Jurkat, 18 h
[1] = compound: compound 19 (5-tert-butyl-thalidomide)
[2] = compound: compound 22 (5-morpholino-thalidomide)
[3] = compound: compound 33 (diphenyl IMiD analogue)
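Note: pooled lentiviral library of zinc finger degron-EGFP fusions in mCherry-positive Jurkat cells, FACS-sorted after compound exposure, with degron abundance counted by next-generation sequencing.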

Sequence	log2 fold change of degron read counts [1]	log2 fold change of degron read counts [2]	log2 fold change of degron read counts [3]	log2 fold change of degron read counts (compound: thalidomide)
B1	-1.46	-1.37	-1.31	-1.41
B2	-2.09	-2.13	0.122	-1.26
B3	-2.25	-1.98	-0.325	-1.1
B4	0.734	-1.83	-2.3	-1.43
B5	-0.363	-1.33	0.248	0.231
B6	-1.98	-1.28	-0.201	0.319
B7	-2.43	-3.18	-2.46	-2.52
B8	-0.917	-0.227	1.05	1.24
B9	-1.34	-2.19	-1.26	-1.95
B10	0.948	2.51	2.73	3.33
B11	0.122	-0.609	2.52	2.75
B12	-0.981	2.06	2.04	2.16
B13	2.34	3.41	0.744	-0.669
B14	0.871	-0.896	-1.51	-1.76
B15	-1.93	-3.04	-0.896	-0.791
B16	0.131	-0.464	-0.191	-0.916
B17	2.51	3.38	0.931	-1.03
B18	-1.42	-0.152	-0.605	1.82
